# Experimental data: the antibiotic and cytotoxicity screens of Wong et al. (2023)
# The campaign covered roughly 39,000 compounds. About 500 (1.3%) were called active. For the sample, actives were picked, then their nearest neighbours and some compounds at random.
# System: S. aureus RN4220
# Experiment: growth inhibition call (relative growth <= 0.2)
# Conditions: 50 µM
row,Structure (SMILES),growth inhibition call
1,CC1=C(C(=O)O)N2C(=O)C(NC(=O)C(N)c3ccc(O)cc3)C2SC1 (centres undefined),inactive
2,C[C@@H]1CN([C@@H](C)CO)C(=O)Cc2cc(NC(=O)Nc3ccccc3)ccc2O[C@@H]1CN(C)Cc1ccc(C(F)(F)F)cc1,inactive
3,COc1ccc(NC(=O)N(C)C[C@@H]2OCCCC[C@H](C)Oc3ccc(NC(=O)C4CCCCC4)cc3C(=O)N([C@H](C)CO)C[C@H]2C)cc1,inactive
4,Cc1cc(OCCCS(C)(=O)=O)cc(C)c1-c1cccc(COc2ccc3c(c2)OC[C@H]3CC(=O)O)c1,active
5,CCCNC(=O)c1cc2c(c(-c3cccc(-c4cccc(F)c4)c3)n1)[C@@H](CCO)N([S@](=O)C(C)(C)C)C2,inactive
6,COc1ccc(NC(=O)N(C)C[C@@H]2OCCCC[C@H](C)Oc3ccc(NS(=O)(=O)c4ccc(C)cc4)cc3C(=O)N([C@H](C)CO)C[C@H]2C)cc1,inactive
7,Cc1noc(C)c1S(=O)(=O)Nc1ccc2c(c1)CC(=O)N([C@@H](C)CO)C[C@H](C)[C@H](CN(C)Cc1ccc(C(=O)O)cc1)O2,inactive
8,Cc1cc(=O)[n+]2cccc(O)c2[nH]1,active
9,C[C@H](CO)N1C[C@H](C)[C@H](CN(C)Cc2ccncc2)OCCCC[C@H](C)Oc2ccc(NC(=O)C3CCCCC3)cc2C1=O,inactive
10,C[C@@H]1CN([C@H](C)CO)C(=O)CCCn2nncc2CO[C@H]1CN(C)C(=O)Nc1ccc(C(F)(F)F)cc1,active
11,COc1ccc2c3c([nH]c2c1)[C@H](CO)N(C[C@]13CN(Cc2cc(on2)-c2ccccc2)C1)C(=O)Nc1ccc(cc1)F,inactive
12,CO[C@@H]1CN(C)C(=O)c2cc(NC(=O)C3CC3)ccc2OC[C@@H](C)N(C(=O)Nc2ccc(C(F)(F)F)cc2)C[C@H]1C,inactive
13,COc1cccc(C(=O)Nc2ccc3c(c2)C(=O)N(C)[C@@H]2CC[C@H](CC(=O)NCC4CC4)O[C@@H]2CO3)c1,inactive
14,Nc1nnc(-c2ccc([N+](=O)[O-])o2)o1,active
15,C=C1c2cccc(O)c2C(=O)[C@@H]2C(=O)[C@]3(O)C(=O)[C@@H](C(N)=O)C(=O)[C@@H](N(C)C)[C@@H]3[C@@H](O)[C@H]12,inactive
16,O=C1NCCN1c1cccnc1,inactive
17,CO[C@@H]1[C@@H](O[C@@H]2O[C@H](C)[C@@H](O[C@H]3C[C@@](C)(O)[C@@H](O)[C@H](C)O3)[C@H](N(C)C)[C@H]2O)[C@@H](CC=O)C[C@@H](C)[C@@H](O[C@H]2CC[C@H](N(C)C)[C@@H](C)O2)/C=C/C=C/CC(C)OC(=O)C[C@H]1OC(C)=O (some centres undefined),inactive
18,COCC#Cc1ccc2c(c1)O[C@H](CN(C)C(=O)c1ccccc1F)[C@H](C)CN([C@H](C)CO)S2(=O)=O,inactive
19,COc1ccc(CN(C)C[C@@H]2OCCCC[C@H](C)Oc3ccc(NC(=O)CCC(F)(F)F)cc3C(=O)N([C@H](C)CO)C[C@H]2C)cc1,inactive
20,O=C(C[C@@H]1C[C@@H]2c3cc(NC(=O)c4ccc5c(c4)OCO5)ccc3O[C@@H]2[C@H](CO)O1)NCc1ccc(Oc2ccccc2)cc1,inactive

row,Structure (SMILES),growth inhibition call
1,Cn1cnc(S(=O)(=O)N2C[C@H](O)COC[C@@H]3O[C@H](CC(=O)NC4CCCC4)CC[C@H]32)c1,inactive
2,CS(=O)(=O)CCNCc1ccc(-c2ccc3ncnc(Nc4ccc(OCc5cccc(F)c5)c(Cl)c4)c3c2)o1 [listing 1 of 2 here],inactive
3,C[C@H]1CN([C@@H](C)CO)C(=O)c2cccc(NS(C)(=O)=O)c2O[C@@H]1CN(C)S(=O)(=O)c1ccc(F)cc1,inactive
4,Cc1noc(C)c1NC(=O)Nc1ccc2c(c1)CC(=O)N([C@H](C)CO)C[C@@H](C)[C@@H](CN(C)C(=O)Nc1ccc(C(F)(F)F)cc1)O2,inactive
5,COCCNC(=O)C[C@H]1CC[C@H]2[C@@H](COC[C@@H](O)CN2S(=O)(=O)c2ccccc2C)O1,inactive
6,C[C@@H]1CCCCO[C@@H](CN(C)C(=O)C2CCCCC2)[C@@H](C)CN([C@H](C)CO)C(=O)c2cc(NC(=O)Nc3ccc(C(F)(F)F)cc3)ccc2O1,inactive
7,COc1ccc2c3c([nH]c2c1)[C@@H](CO)N(C[C@]13CN(CCc2ccccc2)C1)C(=O)CN1CCOCC1,inactive
8,C[C@H](CO)N1C[C@H](C)[C@@H](CN(C)C(=O)Nc2ccc(C(F)(F)F)cc2)Oc2ccc(NC(=O)CCC(F)(F)F)cc2C1=O,active
9,C[C@H](CO)N1C[C@H](C)[C@H](CN(C)C(=O)CN(C)C)Oc2cc(C#Cc3ccc(F)cc3)ccc2S1(=O)=O,inactive
10,S=c1[nH]cc(-c2ccccc2)[nH]1,active
11,Cn1nnnc1SCC1=C(C(=O)[O-])N2C(=O)C(NC(=O)C(O)c3ccccc3)C2SC1.[Na+] (centres undefined),active
12,C[C@@H]1CN([C@H](C)CO)C(=O)c2cc(NS(=O)(=O)c3cn(C)cn3)ccc2O[C@@H](C)CCCCO[C@H]1CN(C)C(=O)Nc1ccc(C(F)(F)F)cc1,inactive
13,O=C(CCCCCC(=O)Nc1ccccc1O)N/N=C/C[P+](c1ccccc1)(c1ccccc1)c1ccccc1,inactive
14,C[C@H](CO)N1C[C@H](C)[C@@H](CN(C)Cc2ccc(C(F)(F)F)cc2)Oc2ccc(NC(=O)C3CCCCC3)cc2C1=O,inactive
15,COc1ccc2c3c([nH]c2c1)[C@H](CO)N(Cc1ccc(cc1)Cl)C[C@]13CCN(CC1)Cc1ccccc1,inactive
16,Cc1[nH]c2ccccc2c1C(=O)CSc1ccc(Cl)cc1,inactive
17,O=C(C[C@H]1CC[C@H]2[C@@H](COC[C@H](O)CN2C(=O)Nc2cc(Cl)cc(Cl)c2)O1)N1CCOCC1,inactive
18,COc1ccc(C)cc1S(=O)(=O)NCCO,inactive
19,C[C@@H]1CN([C@@H](C)CO)S(=O)(=O)c2ccc(C#Cc3ccc(F)cc3)cc2O[C@@H]1CN(C)C(=O)CN(C)C,inactive
20,COc1ccc(NC(=O)Nc2ccc3c(c2)C(=O)N([C@@H](C)CO)C[C@H](C)[C@H](CN(C)C(=O)c2ccccc2)OCCCC[C@@H](C)O3)cc1,inactive

row,Structure (SMILES),growth inhibition call
1,COCC(=O)N1C[C@H](C)[C@H](OC)CN(C)C(=O)c2ccc(NC(=O)Nc3cccc(F)c3)cc2OC[C@H]1C,inactive
2,CCN1CCN(C(=O)N[C@@H](C(=O)N[C@@H]2C(=O)N3[C@@H]2SC(C)(C)[C@@H]3C(=O)O)c2ccccc2)C(=O)C1=O,active
3,C[C@H]1CN([C@@H](C)CO)C(=O)Cc2cc(NC(=O)CCC(F)(F)F)ccc2O[C@H]1CN(C)S(=O)(=O)c1cn(C)cn1,inactive
4,C[C@@H]1CN([C@H](C)CO)C(=O)c2cccc(NS(=O)(=O)c3cn(C)cn3)c2O[C@H]1CN(C)C(=O)NC1CCCCC1,inactive
5,COc1cc(OC)cc(-c2ccc([C@H]3CC(=O)C[C@@H](c4ccccc4)C34C(=O)OC(C)(C)OC4=O)cc2)c1,inactive
6,COc1ccc(CN(C)C[C@@H]2OCCCC[C@@H](C)Oc3ccc(NC(=O)Nc4ccc(C(F)(F)F)cc4)cc3C(=O)N([C@@H](C)CO)C[C@@H]2C)cc1,inactive
7,Cc1noc(C)c1NC(=O)Nc1ccc2c(c1)C(=O)N([C@H](C)CO)C[C@@H](C)[C@@H](CN(C)S(=O)(=O)c1ccc(Cl)cc1)OCCCC[C@H](C)O2,inactive
8,CN1CC2(COC2)OCCS1(=O)=O,inactive
9,COc1ccc(NC(=O)Nc2ccc3c(c2)C(=O)N([C@H](C)CO)C[C@H](C)[C@@H](CN(C)S(=O)(=O)c2ccccc2)OCCCC[C@H](C)O3)cc1,inactive
10,CCN1CCN(c2cc3c(cc2F)c(=O)c(C(=O)O)cn3C2CC2)CC1,active
11,C[C@H](CO)N1C[C@H](C)[C@H](CN(C)C(=O)Nc2ccccc2)OCCCC[C@H](C)Oc2ccc(NS(=O)(=O)c3ccc(F)cc3)cc2C1=O,inactive
12,OC[C@H]1O[C@@H](OCc2ccccc2)[C@H](O)[C@@H](O)[C@@H]1O,inactive
13,CS(=O)(=O)CCNCc1ccc(-c2ccc3ncnc(Nc4ccc(OCc5cccc(F)c5)c(Cl)c4)c3c2)o1 [listing 2 of 2 here],inactive
14,Cc1noc(C)c1NC(=O)Nc1ccc2c(c1)C(=O)N([C@@H](C)CO)C[C@H](C)[C@H](CN(C)C(=O)Nc1ccc(C(F)(F)F)cc1)O2,active
15,CCC1OC(=O)C(C)C(OC2CC(C)(OC)C(O)C(C)O2)C(C)C(OC2OC(C)CC(N(C)C)C2O)C(C)(O)CC(C)C(=O)C(C)C(O)C1(C)O.CCCCCCCCCCCCCCCCCC(=O)O (centres undefined),inactive
16,Nc1nnc(CC(=O)N2CCCCC2)o1,inactive
17,Cc1nn(C)c(COc2ccc(N3CCN(S(=O)(=O)N(C)C)CC3)cc2)c1-c1cccc2c(CCCOc3cccc4ccccc34)c(C(=O)O)n(CCN3CCNCC3)c12,inactive
18,CN(CC(=O)Nc1ccc(F)cc1F)S(=O)(=O)c1ccc2c(c1)c(=O)n(C)c(=O)n2C,inactive
19,Cn1cnc(CCNC(=O)C[C@H]2CC[C@H]3[C@@H](COC[C@@H](O)CN3C(=O)Nc3ccc(Cl)cc3)O2)c1,inactive
